Each structure is given as a SMILES string. Calls of active or inactive are those of the source.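 Rule for the calls: active = inhibition above 20% together with a positive visual image hit; inconclusive = visual image hit but inhibition not above 20%; inactive = no visual image hit.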

Cell count and inhibition data for 15 molecules are collected here from PubChem BioAssay.

A short description of this experiment: inhibitors of TNFa-induced NFkB p65 translocation, primary screen, imaging, HUVEC, MLSMR starter and 10KST1 sets (AID 438).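 For inhibition: signal is the nuclear over cytoplasmic p65 intensity ratio per well.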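 Note: compound added about 3h40 before a 20 min TNFalpha stimulation.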 The settings on record: HUVEC TNFa-induced p65 nuclear translocation; cell count: measured here: nuclei count (cytotoxicity indicator), at 2.08 µM; inhibition: at 2 µM, stronger effect = higher value, 0% TNFa-plus-vehicle, 100% no-TNFa wells.
A word on the inhibition: it is the change of the read-out against control, counted positive when it falls. As to `CN1C(=O)CCC1(O)c1ccccc1` (stereo not given), the cell count stood at 565 and the inhibition was -9.2% (inactive).
Regarding `Cc1cc(=O)n(C)c(=O)n1CCCCCN1CCCC1`, the cell count turned out to be 655 and the inhibition was 2.2% (inactive).
In the case of `COc1ccc(N2CCN(Cc3nc4c(c(=O)[nH]c(=O)n4C)n3CC(C)=O)CC2)cc1`, the cell count was 682 and the inhibition is 0.5% (inactive).
In the same order, the values of `COC(=O)c1ccccc1NC(=O)CSc1nc2c(c(=O)n(C)c(=O)n2C)n1C` are 470 and 1% (inactive).
In the same order, the values of `Cc1csc2ncc(C(=O)Nc3ccccc3Cl)c(=O)n12` are 677 and 5.8% (inactive).
In the same order, the values of `Cc1nc(-c2cccc(N)c2)cs1` are 726 and -11% (inactive).
In the case of `Cn1c(=O)c2c([nH]c(=O)n2C)n(C)c1=O`, the cell count was found to be 364 and the inhibition was 1.7% (inactive).
The matching figures for `COc1ccc(NC(=O)c2cc(C3CC3)on2)c(OC)c1`: 603 and -2.9% (inactive).
Regarding `Cc1nnc(SCc2cc(=O)[nH]c(N3CCCCC3)n2)s1`, the inhibition was 5% (inactive) and the cell count was 639.
Regarding `CCN1CCN(Cc2nc3c(c(=O)[nH]c(=O)n3C)n2Cc2ccccc2Cl)CC1`, the inhibition is 1% (inactive) and the cell count came out at 584.
In the same order, the values of `CSc1ccc(-c2nc(CSCC(=O)N3CCOCC3)c(C)o2)cc1` are 2.7% (inactive) and 243.
With `Cc1ccc(OCCN2CCN(C(=O)CCC(=O)Nc3nnc(C)s3)CC2)cc1`, the cell count worked out at 349 and the inhibition is -4.3% (inactive).
In the same order, the values of `COc1ccccc1NC(=O)Cc1noc(CSc2cc(C)c3ccccc3n2)n1` are 572 and -12.8% (inactive).
On to `COc1cc2nc(SCC(=O)NC3CC3)n(CCC3=CCCCC3)c(=O)c2cc1OC`, for which the inhibition is -4% (inactive) and the cell count is 688.
As for `Cc1oc2cc3c(C(=O)OCCN(C)C)c(C)oc3cc2c1C(=O)OCCN(C)C`, the inhibition is -6% (inactive) and the cell count was found to be 445.
